Assay in all cases: universal protein binding microarray (PBM); transcription factors of Arabidopsis thaliana; high values mean tight binding
The target in one assay is T1, GST-ANAC092(1-176) (Arabidopsis thaliana, UniProt Q9FKA0 1-176).
T1 sequence: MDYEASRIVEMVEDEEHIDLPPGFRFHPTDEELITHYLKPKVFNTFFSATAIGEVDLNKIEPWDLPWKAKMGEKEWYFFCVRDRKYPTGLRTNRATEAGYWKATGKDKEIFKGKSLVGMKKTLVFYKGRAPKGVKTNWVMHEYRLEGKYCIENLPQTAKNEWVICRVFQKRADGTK
As to conditions: protein: recombinant; tags: GST; chain copies: 2; dsDNA, one strand shown. The essentials: (§1)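 Protein amounts were determined by A280 or anti-GST western blot after glutathione–Sepharose 4B purification of GST-tagged proteins induced in cells, with zinc acetate included for zinc-finger proteins. Duplicate runs at 200 to 500 nM final were done on custom all-10-mer Agilent 4 × 180K arrays made double-stranded by primer extension. The normalised enrichment score (E-score) over gapped and ungapped 8-mers is the measure of binding.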

Another assay has as its target T2, GST-ANAC055(1-171) (Arabidopsis thaliana, UniProt Q9LDY8 1-171).
T2 sequence: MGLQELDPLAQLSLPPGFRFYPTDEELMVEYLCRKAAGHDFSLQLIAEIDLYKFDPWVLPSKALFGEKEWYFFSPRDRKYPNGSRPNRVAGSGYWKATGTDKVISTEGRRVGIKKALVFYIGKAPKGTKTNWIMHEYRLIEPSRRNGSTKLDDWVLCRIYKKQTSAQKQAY
As to conditions: protein: recombinant; tags: GST; chain copies: 2; dsDNA, one strand shown. The essentials:
as §1

Another assay addresses T3, GST-ATAF1 NAC domain (Arabidopsis thaliana, UniProt Q39013 7-158).
T3 sequence: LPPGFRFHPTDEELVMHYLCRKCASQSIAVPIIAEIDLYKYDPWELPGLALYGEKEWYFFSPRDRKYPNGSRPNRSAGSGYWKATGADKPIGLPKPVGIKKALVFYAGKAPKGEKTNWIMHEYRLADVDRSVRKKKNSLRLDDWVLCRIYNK
Particulars: protein: recombinant; tags: GST; chain copies: 2; dsDNA, one strand shown. The essentials: as §1

For assay [1], the target named is T4, GST-ANAC092(1-285) full length (Arabidopsis thaliana, UniProt Q9FKA0 1-285).
T4 sequence: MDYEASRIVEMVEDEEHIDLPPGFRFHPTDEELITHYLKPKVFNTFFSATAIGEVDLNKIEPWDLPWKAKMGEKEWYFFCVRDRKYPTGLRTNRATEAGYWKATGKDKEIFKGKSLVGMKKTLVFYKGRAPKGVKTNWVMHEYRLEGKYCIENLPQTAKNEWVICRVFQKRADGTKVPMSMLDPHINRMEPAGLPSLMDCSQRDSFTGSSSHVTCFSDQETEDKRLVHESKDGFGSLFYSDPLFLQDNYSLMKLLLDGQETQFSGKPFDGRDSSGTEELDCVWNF
As to conditions: protein: recombinant; tags: GST; chain copies: 2; dsDNA, one strand shown. The essentials:
as §1

Another assay addresses T5, GST-NAP(1-166) (Arabidopsis thaliana, UniProt O49255 1-166).
T5 sequence: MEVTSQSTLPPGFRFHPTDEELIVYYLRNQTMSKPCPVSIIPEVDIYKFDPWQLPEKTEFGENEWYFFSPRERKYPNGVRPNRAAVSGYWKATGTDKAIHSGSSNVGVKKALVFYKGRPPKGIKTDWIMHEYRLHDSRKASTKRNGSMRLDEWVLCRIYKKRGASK
As to conditions: protein: recombinant; tags: GST; chain copies: 2; dsDNA, one strand shown. The gist of the method: as §1

The next assay deals with T6, GST-NST2(1-184) (Arabidopsis thaliana, UniProt Q9M274 1-184).
T6 sequence: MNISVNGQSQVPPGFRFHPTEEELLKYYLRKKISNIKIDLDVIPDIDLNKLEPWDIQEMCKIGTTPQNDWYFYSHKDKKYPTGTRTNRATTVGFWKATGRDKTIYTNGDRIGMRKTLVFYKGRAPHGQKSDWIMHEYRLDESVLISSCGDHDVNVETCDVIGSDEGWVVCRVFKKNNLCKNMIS
As to conditions: protein: recombinant; tags: GST; chain copies: 2; dsDNA, one strand shown. The gist of the method:
as §1

In a further assay the target is T7, GST-SND1(1-203) (Arabidopsis thaliana, UniProt Q9LPI7 1-203).
T7 sequence: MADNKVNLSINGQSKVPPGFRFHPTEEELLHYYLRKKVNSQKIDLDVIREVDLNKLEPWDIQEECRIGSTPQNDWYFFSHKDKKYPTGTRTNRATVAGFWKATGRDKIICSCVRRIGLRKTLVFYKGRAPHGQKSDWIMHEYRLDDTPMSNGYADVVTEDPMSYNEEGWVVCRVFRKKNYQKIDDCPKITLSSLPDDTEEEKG
Particulars: protein: recombinant; tags: GST; chain copies: 2; dsDNA, one strand shown. The gist of the method:
as §1

For a further assay, the target named is T8, GST-VND3 NAC domain (Arabidopsis thaliana, UniProt Q9FH59 12-162).
T8 sequence: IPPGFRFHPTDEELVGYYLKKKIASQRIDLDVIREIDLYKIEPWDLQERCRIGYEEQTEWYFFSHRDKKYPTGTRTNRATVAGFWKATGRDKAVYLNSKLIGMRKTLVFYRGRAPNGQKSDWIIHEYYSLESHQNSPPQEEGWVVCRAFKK
Particulars: protein: recombinant; tags: GST; chain copies: 2; dsDNA, one strand shown. The essentials: as §1

Another assay deals with T9, GST-VND7 NAC domain (Arabidopsis thaliana, UniProt Q9C8W9 9-158).
T9 sequence: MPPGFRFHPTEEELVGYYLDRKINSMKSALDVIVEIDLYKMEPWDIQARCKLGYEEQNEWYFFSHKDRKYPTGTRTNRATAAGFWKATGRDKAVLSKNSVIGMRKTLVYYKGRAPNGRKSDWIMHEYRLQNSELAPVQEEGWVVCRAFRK
Particulars: protein: recombinant; tags: GST; chain copies: 2; dsDNA, one strand shown. The essentials:
as §1

For a further assay, the target named is GST-NTL6(1-168) (Arabidopsis thaliana, UniProt Q9SCK6 1-168). Particulars: protein: recombinant; tags: GST; chain copies: 2; dsDNA, one strand shown. The essentials:
as §1

A further assay concerns the target T10, GST-NTL8 NAC domain (Arabidopsis thaliana, UniProt Q9XIN7 14-156).
T10 sequence: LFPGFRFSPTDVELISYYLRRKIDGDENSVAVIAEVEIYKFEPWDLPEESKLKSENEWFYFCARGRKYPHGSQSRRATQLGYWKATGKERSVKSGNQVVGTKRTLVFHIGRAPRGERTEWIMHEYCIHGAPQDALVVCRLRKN
As to conditions: protein: recombinant; tags: GST; chain copies: 2; dsDNA, one strand shown. The essentials:
as §1

In the next assay the target is GST-WRKY1(266-371) (Arabidopsis thaliana, UniProt Q9SI37 266-371). As to conditions: protein: recombinant; tags: GST; dsDNA, one strand shown. The gist of the method:
as §1

The target of another assay is T11, GST-ANAC019 NAC domain (Arabidopsis thaliana, UniProt Q9C932 14-162).
T11 sequence: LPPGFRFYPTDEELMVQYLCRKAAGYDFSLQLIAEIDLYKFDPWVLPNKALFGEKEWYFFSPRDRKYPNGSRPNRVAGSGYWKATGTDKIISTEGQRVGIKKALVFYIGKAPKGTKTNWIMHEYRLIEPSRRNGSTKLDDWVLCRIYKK
Particulars: protein: recombinant; tags: GST; chain copies: 2; dsDNA, one strand shown. The gist of the method: as §1

Sequence of GST-WRKY1(266-371) (Q9SI37 266-371): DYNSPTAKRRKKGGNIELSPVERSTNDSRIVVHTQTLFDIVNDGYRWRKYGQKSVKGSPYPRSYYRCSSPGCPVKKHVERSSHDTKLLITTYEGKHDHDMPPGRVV
Sequence of GST-NTL6(1-168) (Q9SCK6 1-168): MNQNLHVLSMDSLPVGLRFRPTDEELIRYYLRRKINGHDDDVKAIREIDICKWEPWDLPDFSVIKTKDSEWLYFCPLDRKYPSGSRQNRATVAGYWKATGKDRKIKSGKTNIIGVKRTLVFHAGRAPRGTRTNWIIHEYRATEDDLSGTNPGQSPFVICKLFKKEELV

Consider ACGCCATC, for which the binding signal was 0.421 E-score in the assay with GST-ANAC092(1-176); 0.098 E-score with GST-ANAC055(1-171); 0.0609 E-score in the assay with GST-ATAF1 NAC domain; 0.453 E-score in [1]; 0.171 E-score with GST-NAP(1-166); 0.237 E-score with GST-NST2(1-184). In addition, the figures for the binding signal with GST-SND1(1-203), in the assay with GST-VND3 NAC domain and with GST-VND7 NAC domain were 0.41 E-score, 0.125 E-score and 0.108 E-score, respectively.
Take ACAAGTTA: the binding signal was 0.362 E-score in the assay with GST-ANAC092(1-176); 0.106 E-score in the assay with GST-ANAC055(1-171); 0.162 E-score with GST-ATAF1 NAC domain; 0.41 E-score in [1]; 0.194 E-score with GST-NST2(1-184); 0.216 E-score in the assay with GST-SND1(1-203). Further, the results for the binding signal with GST-VND3 NAC domain and with GST-VND7 NAC domain were 0.152 E-score and 0.146 E-score, respectively.
With TTAAGAAA, the binding signal in the assay with GST-ANAC092(1-176) was found to be 0.151 E-score; with GST-NTL6(1-168), 0.461 E-score; with GST-ANAC055(1-171), 0.0935 E-score; with GST-ATAF1 NAC domain, 0.195 E-score; in assay [1] it was 0.227 E-score; with GST-NST2(1-184) it was 0.142 E-score. Also, the binding signal stood at 0.273 E-score with GST-NTL8 NAC domain, 0.367 E-score with GST-SND1(1-203), 0.0817 E-score with GST-VND3 NAC domain and 0.116 E-score with GST-WRKY1(266-371).
In the case of CACGTAAC, the binding signal with GST-ANAC092(1-176) came out at 0.466 E-score; with GST-ANAC019 NAC domain, 0.479 E-score; with GST-ANAC055(1-171) it was 0.452 E-score; with GST-ATAF1 NAC domain it was 0.436 E-score; in assay [1] it was 0.467 E-score; in the assay with GST-NAP(1-166), 0.468 E-score. Further, the binding signal with GST-NST2(1-184) turned out to be 0.279 E-score; with GST-NTL8 NAC domain it was 0.242 E-score; with GST-SND1(1-203), 0.321 E-score; with GST-VND3 NAC domain it was 0.44 E-score; in the assay with GST-VND7 NAC domain, 0.47 E-score.
On to ACGGCACT, for which the binding signal with GST-ANAC092(1-176) stood at 0.331 E-score; in the assay with GST-ANAC019 NAC domain, 0.467 E-score; with GST-ANAC055(1-171) it was 0.449 E-score; in the assay with GST-ATAF1 NAC domain, 0.454 E-score; in assay [1], 0.393 E-score; with GST-NAP(1-166), 0.425 E-score. The binding signal came to 0.187 E-score in the assay with GST-NST2(1-184); 0.0691 E-score with GST-NTL8 NAC domain; 0.174 E-score in the assay with GST-SND1(1-203); 0.402 E-score with GST-VND3 NAC domain; 0.453 E-score with GST-VND7 NAC domain.
In the case of TTGACCAA, the binding signal in the assay with GST-ANAC092(1-176) was 0.232 E-score; with GST-ANAC019 NAC domain, 0.063 E-score; in the assay with GST-ANAC055(1-171) it was 0.0923 E-score; in the assay with GST-ATAF1 NAC domain it was 0.066 E-score; in assay [1], 0.226 E-score; with GST-SND1(1-203), 0.0845 E-score. Further, the figures for the binding signal in the assay with GST-VND3 NAC domain and with GST-WRKY1(266-371) were 0.0958 E-score and 0.491 E-score, respectively.
